Results on nine compounds are retold here after PubChem BioAssay (NCI).

Test [1] is described as follows: NCI Yeast Anticancer Drug Screen. Data for the rad50 strain (AID 155).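 Note: 0% = growth of vehicle-only cultures of the same strain.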 The settings on record: S. cerevisiae rad50 strain growth inhibition, active compounds read high. In outline: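 A DNA repair-deficient yeast mutant serves as the test organism; compound-induced growth inhibition is calculated against vehicle-treated cells.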
Test [2] in a line: NCI Yeast Anticancer Drug Screen. Data for the mec2-1 strain (AID 157). The settings on record: S. cerevisiae mec2-1 strain, active compounds read high. The essentials:
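Mutant yeast (mec2-1) grown with compound; growth inhibition relative to vehicle control reported.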

Test [3] is described as follows: NCI Yeast Anticancer Drug Screen. Data for the sgs1 mgt1 strain (AID 161).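 Note: 0% = growth of cultures given vehicle only.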 Particulars: S. cerevisiae sgs1 mgt1 strain, active compounds read high. The essentials: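 Growth of a repair-deficient yeast mutant was monitored after compound treatment and expressed as inhibition relative to vehicle-treated cultures.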
Test [4] in a line: NCI Yeast Anticancer Drug Screen. Data for the cln2 rad14 strain (AID 165).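 Note: 0% = growth equal to vehicle treated cultures.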 Particulars: S. cerevisiae cln2 rad14 strain, active compounds read high. In outline: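 Readout is yeast growth inhibition versus vehicle-treated controls, using a strain with cln2 and rad14 alterations exposed to compound.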
Test [5] is described as follows: NCI Yeast Anticancer Drug Screen. Data for the bub3 strain (AID 167). The settings on record: S. cerevisiae bub3 mutant strain, active compounds read high. In outline:
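Inhibition values come from growth of compound-treated mutant yeast normalised to vehicle-treated controls.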

Test [6] is described as follows: NCI Yeast Anticancer Drug Screen. Data for the mlh1 rad18 strain (AID 175). Particulars: S. cerevisiae mlh1 rad18 strain growth inhibition, active compounds read high. The essentials:
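Genetically defined yeast (DNA repair-deficient) exposed to compounds; growth inhibition determined relative to vehicle.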

[7] abbreviates: at 5.0 µM (retest, dose inferred, filed as 0.5).
The mark [8] stands for this setting: at 50.0 µM (retest, dose inferred, filed as 5.0).

This is part of a sample that, as a whole, favours compounds with a hit. Of some 79,000 tested, about 15% had one in any assay. Values without a mark were called inactive. The source made the active and inactive calls. Cut-off read from the data, not from the text of the source: active = growth inhibition above about 70%; inactive = the rest.

Consider `CC12CCC(=O)C=C1CCC1C2CCC2(C)C(c3cnc[nH]3)CCC12` (configuration not stated), for which the growth inhibition in test [1] (setting [7]) is 51%; in test [1] (setting [8]), 75% (active); in test [1] (at 50.0 µM) it was 77% (active); in test [2] (setting [7]), 36%; in test [2] (setting [8]), 46%; in test [2] (at 50.0 µM) it was 30.1%. In addition, the growth inhibition in test [3] (setting [7]) is 39%; in test [3] (setting [8]), 82% (active); in test [3] (at 50.0 µM), 65.2%; in test [4] (setting [7]), 52%; in test [4] (setting [8]) it was 43%; in test [4] (at 50.0 µM), 34.9%. The growth inhibition is 53% in test [5] (setting [7]); 70% (active) in test [5] (setting [8]); 69.5% in test [5] (at 50.0 µM); 41% in test [6] (setting [7]); 70% (active) in test [6] (setting [8]); 39.1% in test [6] (at 50.0 µM).
For `COc1ccc2c(c1)CCc1c(-c3noc4c3CCc3cc(OC)ccc3-4)noc1-2`, the growth inhibition is -7% in test [1] (setting [7]); -15% in test [1] (setting [8]); 9.65% in test [1] (at 50.0 µM); 5% in test [2] (setting [7]); 19% in test [2] (setting [8]); 19% in test [2] (at 50.0 µM). For the same compound, the growth inhibition in test [3] (setting [7]) is 4%; in test [3] (setting [8]), -2%; in test [3] (at 50.0 µM), -0.9%; in test [4] (setting [7]), 11%; in test [4] (setting [8]), 9%; in test [4] (at 50.0 µM), 53.5%. Also, the growth inhibition in test [5] (setting [7]) is -2%; in test [5] (setting [8]), 2%; in test [5] (at 50.0 µM) it was -7.75%; in test [6] (setting [7]), -2%; in test [6] (setting [8]) it was 10%; in test [6] (at 50.0 µM), 54.2%.
Consider `CCCCCCCCCCCC(=O)[O][Sn]([CH2]C)([CH2]C)[O]C(=O)CCCCCCCCCCC`, for which the growth inhibition in test [1] (setting [7]) is 7%; in test [1] (setting [8]) it was 5%; in test [1] (at 50.0 µM) it was 79.3% (active); in test [2] (setting [7]), 2%; in test [2] (setting [8]), 2%; in test [2] (at 50.0 µM), 88.3% (active). Moreover, the growth inhibition in test [3] (setting [7]) was 3%; in test [3] (setting [8]), 44%; in test [3] (at 50.0 µM), 95.8% (active); in test [4] (setting [7]), 5%; in test [4] (setting [8]), 0%; in test [4] (at 50.0 µM) it was 48.1%. Further, the growth inhibition is 3% in test [5] (setting [7]); -7% in test [5] (setting [8]); 16.4% in test [5] (at 50.0 µM); 4% in test [6] (setting [7]); 12% in test [6] (setting [8]); 88.7% (active) in test [6] (at 50.0 µM).
With `O=C(O)c1ccc2cc3ccccc3cc2c1`, the growth inhibition is -16% in test [1] (setting [7]); 65% in test [1] (setting [8]); 75.9% (active) in test [1] (at 50.0 µM); 5% in test [2] (setting [7]); 48% in test [2] (setting [8]); 47.4% in test [2] (at 50.0 µM). The growth inhibition in test [3] (setting [7]) was -10%; in test [3] (setting [8]), 50%; in test [3] (at 50.0 µM) it was 63%; in test [4] (setting [7]), -49%; in test [4] (setting [8]), 42%; in test [4] (at 50.0 µM), 61.9%. For the same compound, the growth inhibition in test [5] (setting [7]) was -29%; in test [5] (setting [8]) it was 30%; in test [5] (at 50.0 µM), 62.4%; in test [6] (setting [7]) it was -24%; in test [6] (setting [8]), 58%; in test [6] (at 50.0 µM) it was 54.1%.
With `O=C(c1ccc(Cl)cc1)c1ccc(OCCCOc2ccc(C(=O)c3ccc(Cl)cc3)cc2)cc1`, the growth inhibition in test [1] (setting [7]) was -14%; in test [1] (setting [8]), -32%; in test [1] (at 50.0 µM), 17.5%; in test [2] (setting [7]) it was -13%; in test [2] (setting [8]), 2%; in test [2] (at 50.0 µM) it was -16.1%. Also, the growth inhibition in test [3] (setting [7]) is -18%; in test [3] (setting [8]), -4%; in test [3] (at 50.0 µM), -2.15%; in test [4] (setting [7]), -30%; in test [4] (setting [8]), -7%; in test [4] (at 50.0 µM) it was 38.1%. In addition, the growth inhibition in test [5] (setting [7]) was -14%; in test [5] (setting [8]), -14%; in test [5] (at 50.0 µM) it was -14.6%; in test [6] (setting [7]) it was -22%; in test [6] (setting [8]) it was -26%; in test [6] (at 50.0 µM), -1.7%.
Consider `O=[N+]([O-])c1ccc(N/N=C/c2cccnc2)cc1`, for which the growth inhibition in test [1] (setting [7]) is 20%; in test [1] (setting [8]), 49%; in test [1] (at 50.0 µM), 66.4%; in test [2] (setting [7]), -5%; in test [2] (setting [8]), 6%; in test [2] (at 50.0 µM), -12.1%. Also, the growth inhibition in test [3] (setting [7]) was 1%; in test [3] (setting [8]), 26%; in test [3] (at 50.0 µM) it was 60.1%; in test [4] (setting [7]), 3%; in test [4] (setting [8]) it was 15%; in test [4] (at 50.0 µM), -0.05%. In addition, the growth inhibition in test [5] (setting [7]) is 3%; in test [5] (setting [8]) it was 44%; in test [5] (at 50.0 µM), 29.4%; in test [6] (setting [7]), 9%; in test [6] (setting [8]), 26%; in test [6] (at 50.0 µM) it was 45.5%.
As for `COc1ccc(C2Cc3cc(OC)ccc3C2=O)cc1` (configuration not stated), the growth inhibition in test [1] (setting [7]) was 13%; in test [1] (setting [8]) it was 94% (active); in test [1] (at 50.0 µM) it was 45.5%; in test [2] (setting [7]), 9%; in test [2] (setting [8]) it was 98% (active); in test [2] (at 50.0 µM), 29.4%. Further, the growth inhibition in test [3] (setting [7]) was 17%; in test [3] (setting [8]) it was 95% (active); in test [3] (at 50.0 µM), 56.5%; in test [4] (setting [7]), 19%; in test [4] (setting [8]), 95% (active); in test [4] (at 50.0 µM) it was 23.6%. The growth inhibition is 32% in test [5] (setting [7]); 97% (active) in test [5] (setting [8]); 96% (active) in test [5] (at 50.0 µM); 10% in test [6] (setting [7]); 97% (active) in test [6] (setting [8]); 57.4% in test [6] (at 50.0 µM).
For `CC(=O)CC1CCC(=O)/C=C/C(=O)OC(CC(C)=O)CCC(=O)/C=C/C(=O)O1` (configuration not stated), the growth inhibition is 20% in test [1] (setting [7]); 38% in test [1] (setting [8]); 16.3% in test [1] (at 50.0 µM); 14% in test [2] (setting [7]); 47% in test [2] (setting [8]); -13.5% in test [2] (at 50.0 µM). Moreover, the growth inhibition in test [3] (setting [7]) was 11%; in test [3] (setting [8]), 42%; in test [3] (at 50.0 µM), -6.3%; in test [4] (setting [7]), 5%; in test [4] (setting [8]), 27%; in test [4] (at 50.0 µM), 23.1%. The growth inhibition in test [5] (setting [7]) is 9%; in test [5] (setting [8]), 82% (active); in test [5] (at 50.0 µM), -17.1%; in test [6] (setting [7]), 17%; in test [6] (setting [8]), 56%; in test [6] (at 50.0 µM), -81.7%.
Consider `O=C1c2cc([N+](=O)[O-])ccc2-c2cc([N+](=O)[O-])ccc21`, for which the growth inhibition was 44% in test [1] (setting [7]); 32% in test [1] (setting [8]); 91.2% (active) in test [1] (at 50.0 µM); 39% in test [2] (setting [7]); 39% in test [2] (setting [8]); 92.8% (active) in test [2] (at 50.0 µM). The growth inhibition in test [3] (setting [7]) is 73% (active); in test [3] (setting [8]), 97% (active); in test [3] (at 50.0 µM) it was 93.3% (active); in test [4] (setting [7]) it was 46%; in test [4] (setting [8]), 99% (active); in test [4] (at 50.0 µM) it was 68%. Moreover, the growth inhibition in test [5] (setting [7]) is 80% (active); in test [5] (setting [8]) it was 97% (active); in test [5] (at 50.0 µM), 91.2% (active); in test [6] (setting [7]), 21%; in test [6] (setting [8]), 34%; in test [6] (at 50.0 µM), 74.5% (active).
